Source: PubChem (NMMLSC)
CIT2 TOR yeast – modulators of CIT2-GFP expression in yeast, primary screen, S. cerevisiae, GFP fusion, multiplex flow cytometry, MLPCN library; GFP response vs DMSO, % at 10 µM; 0.065% of 320,000 active; S. cerevisiae CIT2-GFP strain, 3 h; 100 means same as DMSO wells;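 active = GFP response relative to DMSO above a set limit, near the screen mean plus 3 SD, cut at about 150% in these data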;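 also: ratio of well median GFP fluorescence to mean of DMSO wells on the plate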
RPL19A-GFP yeast – RPL19A-GFP expression modulators in yeast, primary screen, cell-based, S. cerevisiae, multiplex flow cytometry, MLPCN | AID 2025, 2009 | 0.3% of 330,000 active | S. cerevisiae RPL19A-GFP strain, 3 h; active compounds read low | percent response vs DMSO, % at 10 µM;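 active = percent response vs DMSO below 50%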;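 also: median channel GFP fluorescence of the barcoded RPL19A-GFP strain; lower means less RPL19A-GFP as with rapamycin TOR inhibition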
MEP2 TOR yeast – modulators of MEP2-GFP levels in yeast, primary screen, S. cerevisiae, multiplex flow cytometry, MLPCN library | S. cerevisiae MEP2-GFP strain, 3 h; 100% = DMSO control level | GFP response vs DMSO, % at 10 µM | 0.51% of 330,000 active;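 active = GFP response versus DMSO above a set limit, roughly screen mean plus 3 SD, cut at about 180% in these data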;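 also: median GFP fluorescence of the barcode-gated MEP2-GFP cells per well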
LAP4 TOR yeast – modulators of LAP4-GFP expression in yeast, primary screen, S. cerevisiae, multiplex flow cytometry, MLPCN library; 3 h; median GFP as percent of DMSO wells; GFP response vs DMSO, % at 10 µM; 0.34% of 320,000 active;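 active = GFP response vs DMSO above a set limit, about the screen mean plus 3 SD, cut at about 150% in these data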
AGP1 TOR yeast – modulators of AGP1-GFP expression in yeast TOR pathway, primary screen, cell-based, multiplex flow cytometry, S. cerevisiae, MLPCN library | 3 h; GFP as percent of DMSO wells | GFP response vs DMSO, % at 10 µM | 0.02% of 320,000 active | AID 2066, 2009;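 active = GFP response relative to DMSO above a set limit, near screen average plus 3 SD, cut at about 150% in these data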;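 also: median GFP channel fluorescence of the gated AGP1 strain per well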
LAP4-GFP pick2 – LAP4-GFP expression modulators in yeast, confirmation, cell-based, second cherry pick, flow cytometry; shares compounds with LAP4 TOR yeast; S. cerevisiae LAP4-GFP strain, 3 h; GFP response vs DMSO, % at 10 µM; 20% of 590 active;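 active = GFP signal as percent of the solvent control above about 150%, meaning raised reporter expression, limit read from the data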
MEP2 cherry2 – modulators of MEP2-GFP levels in yeast, confirmation, S. cerevisiae, flow cytometry GFP, second cherry picks. shares compounds with LAP4 TOR yeast. S. cerevisiae MEP2-GFP strain, 3 h. GFP response vs DMSO, % at 10 µM. 10% of 590 active. AID 2622, 2010;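 active = GFP signal above 150% of the solvent control wells, that is a rise of more than half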;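 also: median channel GFP fluorescence of all gated yeast cells per well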
RPL19A-GFP pick2 – RPL19A-GFP modulators in TOR pathway yeast, confirmation, cell-based, S. cerevisiae, flow cytometry, second cherry pick. AID 2623, 2010. S. cerevisiae RPL19A-GFP strain, 3 h; active compounds read low; 100% means same as DMSO wells. 3% of 590 active. GFP response vs DMSO, % at 10 µM. shares compounds with LAP4 TOR yeast;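 active = under 65% GFP response relative to DMSO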;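 also: median GFP channel fluorescence per well over the all cells gate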
CIT2-GFP pick2 – modulators of CIT2-GFP expression in yeast, confirmation, flow cytometry, second cherry pick, single plex. GFP response vs DMSO, % at 10 µM. S. cerevisiae CIT2-GFP strain, 3 h; DMSO control wells read 100%. shares compounds with LAP4 TOR yeast. 8% of 590 active;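 active = GFP response vs DMSO above about 150%, limit read from the data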;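 also: median green fluorescence per well over all gated yeast cells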
AGP1 GFP CP2 – AGP1-GFP expression modulators, hit retest, confirmation, cell-based, flow cytometry, S. cerevisiae, cherry pick set 2 | S. cerevisiae AGP1-GFP strain, 3 h | percent response vs DMSO, % at 10 µM | 590 tested, under 10 active | shares compounds with LAP4 TOR yeast;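 active = over 150 percent of DMSO response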;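 also: median GFP channel fluorescence over all cells without mother daughter split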
Yeast autofluor – compound autofluorescence in yeast s288c, dose response, artefact control for yeast TOR pathway GFP screen, s288c strain; shares compounds with LAP4 TOR yeast; S. cerevisiae s288c, 520 nm autofluorescence, flow cytometry, 3 h; active compounds read high; zero means same as solvent-only cells; fluorescence change (kMESF span) at 33 µM; 610 tested, under 10 active; AID 2757, 2010;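 active = fluorescence span over the dose series, or activity score, above about 33, limit read from the data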
s288c autofl DR – autofluorescence of compounds in yeast s288c, dose response, artefact control for yeast TOR pathway GFP screen, primary hits, KU SAR, s288c parental; shares compounds with LAP4 TOR yeast; S. cerevisiae s288c parental, compound autofluorescence, flow cytometry, 3 h; fluorescence change (span) at 33 µM; 110 tested, under 10 active; AID 488829, 2010;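 active = fluorescence change span, or the activity score built from it, above 25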
TORC1 bypass – wild-type yeast growth inhibition sparing TORC1 bypass cells, mechanism study for yeast TOR pathway GFP screen, BY4741 wild type, TORC1 bypass strain; AID 504456, 2011; shares compounds with LAP4 TOR yeast; S. cerevisiae BY4741 spot growth rating, 48-72 h; active compounds read low; growth rating (0-3) at 30 µM; 120 tested, under 10 active;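 active = growth rating at most 1 for wild type yeast while the TORC1 bypass strain still grows fully, rated 3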
Each line names hits and unclear results; the compound was inactive in the other large screens (follow-up assays come after a bar, where shown). Rows were chosen to be rich in hits. Some 0.93% of all compounds tested hit in one or more screens of this group.

CCCNc1nc(C)cc(-c2cc(C(=O)NC3CCCC3)on2)n1	LAP4 TOR yeast 156 | LAP4-GFP pick2 inactive | MEP2 cherry2 inactive | RPL19A-GFP pick2 inactive | CIT2-GFP pick2 inactive | AGP1 GFP CP2 inactive
O=c1c(-c2ccc(Cl)cc2)[n+]([O-])c2ccccc2n1O	LAP4 TOR yeast 165 | Yeast autofluor inactive
CCN(C[C@H]1N[C@@](C)(C(=O)OC)[C@H]2C(=O)N(C)C(=O)[C@@H]12)C(=O)COc1ccccc1	none
Cc1ccc(/C=C2\SC(=S)N(Cc3ccccc3)C2=O)o1	LAP4 TOR yeast 156 | LAP4-GFP pick2 152 | MEP2 cherry2 inactive | RPL19A-GFP pick2 inactive | CIT2-GFP pick2 inactive | AGP1 GFP CP2 inactive | Yeast autofluor inactive
O=C(OCC(=O)N1CCN(C(=O)c2ccco2)CC1)c1cc(-c2ccccc2)nc2ccccc12	MEP2 TOR yeast 203, LAP4 TOR yeast 163 | LAP4-GFP pick2 inactive | MEP2 cherry2 215 | RPL19A-GFP pick2 inactive | CIT2-GFP pick2 inactive | AGP1 GFP CP2 inactive | Yeast autofluor inactive
COCCN1C(=O)/C(=C/c2ccc(N3CCCC3)cc2C)SC1=S	CIT2 TOR yeast 190, MEP2 TOR yeast 186 | Yeast autofluor inactive
Cc1ccc(S(=O)(=O)N2CCN(CCc3ccccc3)CC2)c(C)c1	none
CSc1nc(C)cc(-c2cc(C(=O)Nc3ccccc3)on2)n1	none | LAP4-GFP pick2 inactive | MEP2 cherry2 inactive | RPL19A-GFP pick2 inactive | CIT2-GFP pick2 inactive | AGP1 GFP CP2 inactive
Cc1cccc(CN2CCc3c([nH]c4ccccc34)C2C(C)(C)C)n1 (stereo unspecified)	none
O=C(CN1C(=O)NC2(CCCCCCC2)C1=O)NCc1ccccc1Cl	none
COc1ccc(-c2cc(C(F)F)n3ncc(C(=O)NCC4CCCO4)c3n2)cc1 (stereo unspecified)	CIT2 TOR yeast 174 | LAP4-GFP pick2 inactive | MEP2 cherry2 inactive | RPL19A-GFP pick2 inactive | CIT2-GFP pick2 inactive | AGP1 GFP CP2 inactive
O=C(NCc1ccccc1Cl)C1=CC=CN2CCS(=O)(=O)N=C12	none
Cc1c(C(=O)Nc2ccc(C(F)(F)F)cc2)sc2ncn(CC(=O)N3CCN(c4ccccn4)CC3)c(=O)c12	none
